Screening results (PubChem)
This is a sample that favours compounds with a hit; in the whole collection about 3.3% have one here.
AmpC detergent: blocks E. coli AmpC beta-lactamase in detergent assay; P00811; AmpC hydrolysis of nitrocefin, absorbance 480 nm, 0.01% Triton; Potency, µM (highest dose often 114 µM), for inactives: at the top dose activity change, negative = inhibition, usual class: inhibitors; 370,000 compounds, 0.041% hits; AID 485294;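 note: 0% = no-compound wells and -100% = no-enzyme wells; nearly all actives have a fitted effect of over 25% in size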
Target sequence (P00811 whole entry, looked up): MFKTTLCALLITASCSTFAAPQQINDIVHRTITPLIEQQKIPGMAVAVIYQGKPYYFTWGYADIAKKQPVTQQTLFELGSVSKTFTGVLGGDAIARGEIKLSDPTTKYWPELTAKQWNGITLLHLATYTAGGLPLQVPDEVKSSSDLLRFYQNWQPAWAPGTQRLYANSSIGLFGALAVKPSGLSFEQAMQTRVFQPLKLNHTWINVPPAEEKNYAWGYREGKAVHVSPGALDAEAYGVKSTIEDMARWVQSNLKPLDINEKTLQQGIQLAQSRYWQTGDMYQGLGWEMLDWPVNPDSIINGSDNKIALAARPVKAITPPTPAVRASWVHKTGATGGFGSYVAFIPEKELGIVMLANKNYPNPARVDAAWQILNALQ
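AmpC (5.3 nM in the dispensed reagent) in 20 mM phosphate pH 7.0 with 0.01% (detergent screen) or 0.0001% Triton X-100 was preincubated with compounds for 15 min at room temperature. Nitrocefin was then added from an 800 uM solution, and hydrolysis was followed at 480 nm.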
AmpC no deterg: inhibitors of E. coli AmpC beta-lactamase without detergent; P00811; AmpC nitrocefin hydrolysis, absorbance 480 nm, 0.0001% Triton; Potency, µM (titrated, usually from 57.1 µM), for the others: at the top dose activity change, negative = inhibition, hits mostly inhibitors; 330,000 compounds, 0.52% hits; AID 485341;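 note: plate controls were no compound for no effect and no enzyme for full effect; nearly all actives have a fitted effect of over 20% in size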
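20 mM phosphate pH 7.0 + 0.01% (detergent screen) or 0.0001% Triton X-100; 5.3 nM AmpC reagent; cpd preinc 15 min RT; nitrocefin (800 uM stock) to start; A480 q20 s × 4 min; Activity was normalised to no-enzyme and no-compound control wells.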
Sm TGR inh: blocks Schistosoma mansoni thioredoxin glutathione reductase. Q962Y6. purified TGR, DTNB reduction, TNB absorbance 405 nm. Potency, µM (doses to about 114 µM), inactives show at the top dose activity change, negative = inhibition, actives largely listed as inhibitors. 360,000 compounds, 3% hits; note: nearly all actives have a fitted effect of over 60% in size
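TGR 20 nM + NADPH 100 uM (dispensed conc.), cpd preinc 15 min RT; start with NADPH (500 uM addition) then DTNB (15 mM addition). Kinetic TNB absorbance, 405 nm filter. Four-parameter Hill fit across titration.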
Starred values were filed as active, the others as inactive; ? = inconclusive; nt = no result shown; [ ] = another dose, or the depositor's remark. Calls come from the whole dose curve; as a rule, active = well fitted curve in the direction sought with a large enough effect; inconclusive = small, poorly fitted or top-dose-only effect, or another doubt; inactive = no such curve, though single readings can be large; an effect the other way counts as inactive or inconclusive. Unless noted, % is set by controls: 0 for no effect and ±100 for the full control effect; potency is the fitted concentration of half-maximal effect.

SMILES	AmpC detergent	AmpC no deterg	Sm TGR inh
NC(=O)CN(c1ccc(Oc2ccccc2)cc1)S(=O)(=O)c1ccccc1	0%	7%	-14%
CC(=O)Oc1ccc(/C=C2/CCc3ccccc3C2=O)cc1	6%	-31%	-4%
O=C(NCc1ccccc1)c1ccc2c(c1)C(=O)N(Cc1cccnc1)C2=O	-8%	6%	1%
Nc1c(N(Cc2ccccc2)C(=O)COc2ccc(F)cc2Cl)c(=O)[nH]c(=O)n1Cc1ccccc1	nt	-20%	nt
O=C(c1cc(=O)[nH]c2ccccc12)N1CC=C(c2ccccc2)CC1	0%	-6%	1%
CC(NC(=O)C1CCC(C)(C(=O)O)C1(C)C)c1ccccc1 (configuration not stated)	-8%	-17%	-17%
Cc1cc(=O)[nH]c2sc(C(=O)N3c4ccccc4CC3C)c(N)c12 (configuration not stated)	nt	-47%	nt
Cc1ccc(C)c(C(=O)COC(=O)c2c(-c3ccccc3)noc2C)c1	-22%	-15%	11%
COc1ccc2c(c1)n([O-])c1c([n+]2=O)CCC1	?	-22%	40µM*
CCc1ccc(C(=O)NC(=S)Nc2ccc(N3CCOCC3)cc2)cc1	-1%	0%	?
Cc1ccc(NC(=S)N2CCN(S(=O)(=O)c3ccc(F)cc3)CC2)cc1	6%	-13%	-4%
CC1=NOC(=O)/C1=C\c1ccc(-c2ccc(Cl)c(C(=O)O)c2)o1	-11%	-25%	-31%
O=C(Nc1ccc(N2CCN(C(=O)c3ccccc3)CC2)cc1)c1ccc(Br)o1	-13%	0%	-10%
Cc1ccc2cc(C3CC(c4ccco4)=NN3S(C)(=O)=O)c(Cl)nc2c1 (configuration not stated)	-8%	40%	11µM*
CC(Cc1ccccc1)NC(=O)c1cc([N+](=O)[O-])ccc1Cl (configuration not stated)	2%	-16%	?
O=C(COc1ccccc1[N+](=O)[O-])N/N=C/C=C/c1ccco1	1%	-37%	35µM*
Cc1scc(CN2CCN(c3ccc(F)cc3)CC2)c1C	18%	nt	3%
CCCCn1nc(NC(=O)c2cccc(Cl)c2)c2cc3ccc(C)cc3nc21	-7%	nt	2%
COc1ccc(NS(=O)(=O)c2cccc(C(=O)NCC(c3ccco3)N(C)C)c2)cc1 (configuration not stated)	-8%	-34%	?
CN(/N=C/c1ccc(Br)o1)C1=NS(=O)(=O)c2ccccc21	4%	-33%	45µM*
CCOC(=O)Cn1c(=O)oc2cc(S(=O)(=O)NCCc3ccc(C)cc3)ccc21	?	10µM*	2%
O=C(O)CCc1nc2ccccc2n(CCc2ccccc2)c1=O	1%	-21%	40µM*
COc1cc(C(=O)O/N=C2/C=CC(=O)C(C)=C2C)cc(OC)c1OC	-10%	-19%	-31%
Cc1ccc(C(=O)N/C(=C/c2ccco2)C(=O)N2CCC(C)CC2)cc1	-3%	-26%	50µM*
COc1ccccc1NC(=O)CSC1CC(=O)N(c2ccc3c(c2)OCO3)C1=O (configuration not stated)	3%	-10%	13µM*
SMILES	AmpC detergent	AmpC no deterg	Sm TGR inh
CCOC(=O)C(=O)Nc1nccs1	-4%	-26%	nt
Cc1ccc(-c2nc3c(c(=O)c4ccccc4n3C)c(=O)n2-c2ccccc2)cc1	-1%	-26%	-6%
CCCCc1ccc(S(=O)(=O)N/N=C(/C)c2ccncc2)cc1	-10%	-10%	0%
CC(C)(C)c1cc(C(=S)N2CCN(CCO)CC2)cc(C(C)(C)C)c1O	-9%	138%	0%
CCOc1ccc(C(Nc2cccnc2)c2cc(Cl)c3cccnc3c2O)cc1 (configuration not stated)	-4%	10%	0.32µM*
CN(C)S(=O)(=O)c1ccc(C(=O)Nc2cc(S(=O)(=O)Nc3ccccc3Cl)ccc2N2CCCCC2)cc1	-4%	3.2µM*	1%
c1ccc(-c2nc(-c3ccco3)n3ccccc23)cc1	?	9%	11µM*
CCCSc1ccc([C@@H]2[C@@H]3C(=O)N(C)C(=O)[C@@H]3[C@]3(C(=O)OC)CCCN23)cc1OC	2%	173%	20µM*
Cn1cnc(S(=O)(=O)N2CCC(C(=O)N3CCN(c4ccc(Cl)cc4)CC3)CC2)c1	-1%	nt	-9%
COc1ccc2c(C)c(CCC(=O)NCc3ccc(C)cc3)c(=O)oc2c1	15%	nt	2%
O=C(Nc1cccc(F)c1)c1ccc(-c2ccccc2)s1	0%	nt	7%
CCN(CC(=O)NCc1cccs1)C(=O)c1ccc(-c2ccccc2F)o1	0%	-1%	3%
CC1CCN(C2=NC(=O)/C(=C/c3ccccc3F)S2)CC1	-5%	-6%	0%
O=C1C=CC(=O)C(C2=C3C(=O)N(CCc4ccccc4)CC(=O)N3CCC2)=C1	?	-43%	0.28µM*
CCCCn1c(C(C)NC(=O)COC)nc2ccccc21 (configuration not stated)	0%	-10%	-2%
COc1ccc(C(=O)Nc2ccccc2)cc1NC(=O)c1ccc([N+](=O)[O-])cc1	-9%	18µM*	2%
CCn1c(Cc2c(C)[nH]c3ccccc23)nnc1SCC(=O)NCc1ccccc1	-12%	32%	?
COc1ccc(C(C)=O)cc1CN(C)C	0%	nt	5µM*
Cc1ccc(C)c(C(=O)COC(=O)CCCC(=O)Nc2cc(C(F)(F)F)ccc2Cl)c1	12%	14%	3%
COc1cccc(CN2CCN(Cc3ccon3)CC2CCO)c1 (configuration not stated)	8%	-5%	-25%
CC1CCC(C(C)C)C2=C1C(C#N)(C#N)C(C#N)(C#N)C(c1ccccc1)N2 (configuration not stated)	1%	-32%	5µM*
CC(/C=N/NC(=O)c1cc(-c2ccc(C)o2)[nH]n1)=C\c1ccccc1	-7%	-42%	-35%
CC(Sc1ncn[nH]1)C(=O)Nc1ccc(Cl)cn1 (configuration not stated)	?	-9%	3%
COc1cccc(C(=O)NC2CCCc3ccccc32)c1OC (configuration not stated)	-8%	24%	-2%
O=S(=O)(c1ccccc1)N1CCC(c2ccncc2)CC1	4%	nt	1%
CC1Cc2ccccc2N1Cc1cc(=O)n2ccsc2n1 (configuration not stated)	-7%	17%	22µM*
